The values below come from PubChem BioAssay (NCI).

SMILES strings stand for the structures. About 83,000 compounds went through this panel and 20% of them were active in at least one assay; those are over-represented in the sample as a whole.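 Values shown are percent growth following 48 h exposure of cells in 96-well plates to a single concentration of compound; below 10 was considered active.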 Values without a mark were called inactive. The source made the active and inactive calls.

Common to all, as to assay: NCI-60 one-dose screen, 48 h (100 = growth as untreated, 0 = no growth, -100 = all killed)
In one assay the test system is DU-145 prostate. Conditions: 10 µM unless noted.
For another assay, the system named is K-562 leukemia. Conditions: 10 µM unless noted.
Another assay concerns MALME-3M melanoma. Conditions: 10 µM unless noted.
In the next assay the test system is MDA-MB-231 breast. Conditions: 10 µM unless noted.
For another assay, the system named is RXF 393 renal. Particulars: 10 µM unless noted.
In the next assay the test system is SF-268 CNS. Conditions: 10 µM unless noted.
The test system of the next assay is SF-295 CNS. Particulars: 10 µM unless noted.
In the next assay the test system is SF-539 CNS. Conditions: 10 µM unless noted.
For the next assay, the system named is UACC-257 melanoma. Particulars: 10 µM unless noted.
A further assay deals with M14 melanoma. Particulars: 10 µM unless noted.
In the next assay the test system is HCT-15 colon. Particulars: 10 µM unless noted.
The next assay deals with HT29 colon. Conditions: 10 µM unless noted.
For the next assay, the system named is SNB-75 CNS. Particulars: 10 µM unless noted.
A further assay deals with SNB-19 CNS. Conditions: 10 µM unless noted.
For another assay, the system named is U251 CNS. Particulars: 10 µM unless noted.
The next assay relates to PC-3 prostate. Conditions: 10 µM unless noted.
The test system of a further assay is SK-MEL-5 melanoma. Particulars: 10 µM unless noted.
Another assay relates to UACC-62 melanoma. Particulars: 10 µM unless noted.
The next assay relates to LOX IMVI melanoma. Particulars: 10 µM.
A further assay has as its system SK-MEL-28 melanoma. Conditions: 10 µM unless noted.

Consider `O=C(NN1C(=O)/C(=C/C=C/c2ccc([N+](=O)[O-])o2)SC1=S)c1ccccc1O`, for which the growth with DU-145 prostate is -100% (active); with K-562 leukemia, 7.19% (active); in the assay on MALME-3M melanoma, -95% (active); in the assay with MDA-MB-231 breast, -93.1% (active); in the assay with RXF 393 renal, -94.5% (active); in the assay with SF-268 CNS it was -81.4% (active). In addition, the growth in the assay with SF-295 CNS was -48.2% (active); in the assay with SF-539 CNS it was -100% (active); in the assay on UACC-257 melanoma it was -85% (active); with M14 melanoma, -81.3% (active); in the assay with HCT-15 colon, -80.3% (active); in the assay with HT29 colon it was -72.2% (active). For the same compound, the growth is -61.8% (active) in the assay on SNB-75 CNS; -96.1% (active) in the assay on SNB-19 CNS; -99.5% (active) in the assay on U251 CNS; -6.66% (active) with PC-3 prostate; -100% (active) in the assay with SK-MEL-5 melanoma; -93.7% (active) with UACC-62 melanoma. The growth in the assay with LOX IMVI melanoma was -91.6% (active); with SK-MEL-28 melanoma, -94.6% (active).
`C#C[C@]1(O)CC[C@H]2[C@@H]3CC=C4c5sc(-c6ccc([N+](=O)[O-])cc6)nc5CC[C@]4(C)[C@H]3CC[C@@]21C`: the growth in the assay with DU-145 prostate was 6.96% (active); in the assay on K-562 leukemia it was 5.27% (active); in the assay with MALME-3M melanoma, -28.9% (active); with MDA-MB-231 breast, -23.5% (active); in the assay with RXF 393 renal, -21.7% (active); with SF-268 CNS, 44.5%. In addition, the growth in the assay on SF-295 CNS is -41.3% (active); in the assay on SF-539 CNS it was -49% (active); with UACC-257 melanoma, 32.7%; in the assay on M14 melanoma, -53.7% (active); in the assay with HCT-15 colon, -41.4% (active); with HT29 colon it was -80.4% (active). Besides, the growth with SNB-75 CNS is 93.7%; in the assay with SNB-19 CNS, 34.5%; in the assay with U251 CNS, 0.123% (active); with PC-3 prostate, 1.72% (active); with SK-MEL-5 melanoma it was 23%; in the assay with UACC-62 melanoma, 10.6%. Besides, the growth in the assay on LOX IMVI melanoma was -59.9% (active); in the assay with SK-MEL-28 melanoma, -44.8% (active).
On to `CN(C)c1nc(NCCNS(=O)(=O)c2ccc(C3=Nc4c(N)nc(N)nc4NC(c4ccc(C(F)(F)F)cc4)C3)cc2)nc(Nc2ccc(F)cc2)n1` (stereo not given), for which the growth in the assay on DU-145 prostate was 26.9%; in the assay on K-562 leukemia, 1.59% (active); with MALME-3M melanoma it was -36.8% (active); in the assay with MDA-MB-231 breast, -37.4% (active); in the assay on RXF 393 renal, -11.9% (active); in the assay with SF-268 CNS, 28%. Moreover, the growth is 20.8% in the assay on SF-295 CNS; -65.4% (active) in the assay with SF-539 CNS; 43% in the assay on UACC-257 melanoma; 7.55% (active) with M14 melanoma; 18.7% with HCT-15 colon; -69.6% (active) in the assay on HT29 colon. Moreover, the growth in the assay with SNB-75 CNS was 31.7%; in the assay on SNB-19 CNS it was 22.9%; in the assay with U251 CNS it was 0.0667% (active); in the assay on PC-3 prostate, 17.8%; with SK-MEL-5 melanoma, -77.1% (active); in the assay with UACC-62 melanoma it was -51% (active). Moreover, the figures for the growth in the assay on LOX IMVI melanoma and in the assay on SK-MEL-28 melanoma were -78.2% (active) and 14%, respectively.
Consider `COc1ccc(NC(=O)[C@H](C)N)cc1C(=O)Nc1cccc(C2CC(=O)c3c(cc(OC)c(OC)c3OC)O2)c1` (stereo not given in full), for which the growth in the assay with DU-145 prostate was 86.6%; with K-562 leukemia, 75.8%; in the assay with MALME-3M melanoma it was 105%; with MDA-MB-231 breast, 87.3%; in the assay on RXF 393 renal, 92.8%; with SF-268 CNS it was 81.5%. Besides, the growth in the assay with SF-295 CNS was 119%; with SF-539 CNS it was 89.3%; in the assay on UACC-257 melanoma, 107%; in the assay on M14 melanoma, 110%; in the assay on HCT-15 colon, 83.9%; in the assay on HT29 colon it was 109%. Besides, the growth in the assay with SNB-75 CNS was 88.6%; in the assay on SNB-19 CNS, 91.5%; in the assay on U251 CNS it was 93.1%; with PC-3 prostate, 72.4%; in the assay with SK-MEL-5 melanoma, 76.9%; in the assay on UACC-62 melanoma it was 84.4%. The growth in the assay on LOX IMVI melanoma was 89.2%; in the assay with SK-MEL-28 melanoma, 101%.
As for `C#CCOc1ccc(/C=N/Nc2nc(-c3cc4cc(Br)ccc4oc3=O)cs2)cc1OC`, the growth in the assay with DU-145 prostate was 69.1%; in the assay with K-562 leukemia, 58%; in the assay on MALME-3M melanoma it was 59.4%; with MDA-MB-231 breast, 36.3%; in the assay with RXF 393 renal, 58.1%; in the assay with SF-268 CNS it was 59.6%. In addition, the growth in the assay on SF-295 CNS is 24.2%; in the assay on SF-539 CNS, 25.1%; in the assay on UACC-257 melanoma, 86.4%; with M14 melanoma, 79.4%; with HCT-15 colon it was 85.4%; in the assay on HT29 colon it was 36.1%. The growth was 84.5% with SNB-75 CNS; 49.6% in the assay with SNB-19 CNS; 12.5% in the assay on U251 CNS; 74.2% in the assay on PC-3 prostate; 87.1% in the assay with SK-MEL-5 melanoma; 57.5% with UACC-62 melanoma. Also, the values for the growth in the assay on LOX IMVI melanoma and with SK-MEL-28 melanoma were 49.5% and 78.2%, respectively.
As to `C#CCOc1cc(N(CC)CC)ccc1C(C(=O)NC(C)(C)C)N(C(=O)C1CCc2cc(F)ccc2O1)c1ccccc1F` (stereo not given), the growth in the assay on DU-145 prostate was 58.4%; in the assay with K-562 leukemia, 17%; in the assay on MALME-3M melanoma, 57.7%; in the assay on MDA-MB-231 breast it was 53.4%; in the assay with RXF 393 renal it was 40.4%; in the assay on SF-268 CNS it was 38.4%. Besides, the growth in the assay with SF-295 CNS was 19.9%; in the assay on SF-539 CNS, 50.7%; in the assay with UACC-257 melanoma, 30.2%; with M14 melanoma it was 39%; in the assay with HCT-15 colon, 29.8%; in the assay on HT29 colon, 45.3%. In addition, the growth with SNB-75 CNS was 39.7%; with SNB-19 CNS, 35.1%; in the assay with U251 CNS, 17.5%; in the assay on PC-3 prostate, 13.5%; in the assay on SK-MEL-5 melanoma it was 17.3%; with UACC-62 melanoma it was 30.9%. The growth was -61.6% (active) in the assay on LOX IMVI melanoma and 63.9% in the assay with SK-MEL-28 melanoma.
Regarding `COc1ccc(C2CC(c3ccc(S(=O)(=O)NCCNc4nc(Nc5ccc(F)cc5)nc(N(C)C)n4)cc3)=Nc3c(N)nc(N)nc3N2)cc1` (stereo not given), the growth is 102% with DU-145 prostate; 35.6% in the assay with K-562 leukemia; 106% with MALME-3M melanoma; 64.2% in the assay with MDA-MB-231 breast; 53.3% with RXF 393 renal; 73.8% in the assay on SF-268 CNS. Moreover, the growth was 94.8% with SF-295 CNS; 75.4% in the assay on SF-539 CNS; 100% with UACC-257 melanoma; 81.9% with M14 melanoma; 82.7% in the assay on HCT-15 colon; 63.4% with HT29 colon. Also, the growth was 92.7% in the assay with SNB-75 CNS; 76.3% with SNB-19 CNS; 64.5% in the assay with U251 CNS; 53.7% in the assay with PC-3 prostate; 71.7% in the assay on SK-MEL-5 melanoma; 81.6% with UACC-62 melanoma. Further, the growth was 65.1% in the assay with LOX IMVI melanoma and 85.5% in the assay on SK-MEL-28 melanoma.
